Source: PubChem BioAssay (NCATS)
Records with an inconclusive call do not appear. Where a call stands in place of a potency, no number is given. Calls of active or inactive are those of the source. Unless noted, the call rests on the fitted dose curve; in most records, active means well fitted curve in the direction sought with a large enough effect; inconclusive means small, poorly fitted or top-dose-only effect, or another doubt; inactive means no such curve, though single readings can be large; an effect the other way counts as inactive or inconclusive.

Assays:
[1] = target: Aldehyde dehydrogenase, mitochondrial (Homo sapiens) (UniProt P05091); assay: qHTS for Inhibitors of the Aldehyde Dehydrogenase Family (ALDH2) Confirmatory screens (AID 2061303; active means well fitted inhibition curve with a large enough effect; title and protocol of this record describe different tests; further: nearly all actives have a fitted effect of over 45% in size; further: potency means the concentration at half of the fitted maximal effect)
[2] = qHTS for Inhibitors of the Aldehyde Dehydrogenase Family (ALDH1A2, ALDH1A3, ALDH2, ALDH3A1) (AID 2061307); further: nearly all actives have a fitted effect of over 50% in size; on potency: test system not described further here; potency means the concentration at half of the fitted maximal effect
[3] = target: Aldehyde dehydrogenase, mitochondrial (Homo sapiens) (UniProt P05091); assay: qHTS for Inhibitors of the Aldehyde Dehydrogenase Family (ALDH2) Primary screen (AID 2061308); further: nearly all actives have a fitted effect of over 55% in size; further: potency means the concentration at half of the fitted maximal effect
[4] = target: Retinaldehyde dehydrogenase 3 (Homo sapiens) (UniProt P47895); assay: qHTS for Inhibitors of the Aldehyde Dehydrogenase Family (ALDH1A3) Confirmatory screens (AID 2061311); further: nearly all actives have a fitted effect of over 60% in size; further: potency means the concentration at half of the fitted maximal effect
[5] = target: Retinal dehydrogenase 2 (Homo sapiens) (UniProt O94788); assay: qHTS for Inhibitors of the Aldehyde Dehydrogenase Family (ALDH1A2) Confirmation screens (AID 2061314); further: nearly all actives have a fitted effect of over 65% in size; further: potency means the concentration at half of the fitted maximal effect
[6] = target: Retinaldehyde dehydrogenase 3 (Homo sapiens) (UniProt P47895); assay: qHTS for Inhibitors of the Aldehyde Dehydrogenase Family (ALDH1A3) Primary screen (AID 2061315)
[7] = target: Aldehyde dehydrogenase 1A1 (Homo sapiens) (UniProt P00352); assay: qHTS for Inhibitors of the Aldehyde Dehydrogenase Family (ALDH1A1) Confirmatory screens (AID 2061316); further: nearly all actives have a fitted effect of over 65% in size; further: potency means the concentration at half of the fitted maximal effect

| SMILES | Potency [1] | Potency [2] | Potency [3] | Potency [4] | Potency [5] | Potency [6] | Potency [7] |
| --- | --- | --- | --- | --- | --- | --- | --- |
| O=C(O)c1ccc2c(c1)C(=O)N([C@]1(C(=O)O)C[C@H]1c1ccccc1)C2=O | inactive | inactive | inactive | inactive | inactive | inactive |  |
| COc1ccc(C[C@H](N)C(=O)N[C@H]2[C@@H](O)[C@H](n3cnc4c(N(C)C)ncnc43)O[C@@H]2CO)cc1 | inactive | inactive | inactive | inactive | inactive | inactive | inactive |
| COc1cccc(OC2=NS(=O)(=O)c3ccccc32)c1 | inactive | inactive | inactive | inactive | inactive | inactive |  |
| Cc1cc(C)n2ncc(C(=O)Nc3ccc4c(c3)OCO4)c2n1 | inactive | inactive | inactive | inactive | inactive | inactive |  |
| O=C1NS(=O)(=O)c2cc3c(cc21)C(=O)NS3(=O)=O | inactive | inactive | inactive | inactive | inactive | inactive |  |
| COc1ccc(C2Nc3ccccc3C(=O)N2Cc2ccc(Cl)cc2)cc1COc1ccc(NC(C)=O)cc1 (stereo not drawn) | 3.98 µM (active) | 2.25 µM (active) | inactive | 3.55 µM (active) | 12.7 µM (active) | inactive |  |
| CCCCC(=O)N1CCC(C(=O)Nc2ccc([S+](=O)([O-])Nc3nccs3)cc2)CC1 | inactive | inactive | inactive | inactive | inactive | inactive |  |
| COc1ccc(C=O)cc1COc1ccc(NC(C)=O)cc1 | 3.16 µM (active) | 0.318 µM (active) | inactive | 15.8 µM (active) | 3.18 µM (active) | inactive |  |
| O=C(NC1CCCc2c1cnn2-c1ccc(F)cc1F)c1ccncc1 (stereo not drawn) | inactive | inactive | inactive | inactive | inactive | inactive |  |
| Cc1ccc(OCCn2c(CCNC(=O)c3cccc(Cl)c3)nc3ccccc32)cc1 | inactive | inactive | inactive | inactive | inactive | inactive |  |
| Cc1ccc(CNc2ccc(N3CCNCC3=O)cc2)cc1 | inactive | inactive | inactive | 14.2 µM (active) | 10.1 µM (active) | inactive |  |
| FC(F)(F)c1ccccc1-c1nc(NCc2ccc(-c3cccnc3)cc2)c2ccccc2n1 | inactive | inactive | inactive | 10.1 µM (active) | inactive | inactive |  |
| Nc1nnc(-c2ccc3ccccc3c2)o1 | inactive | inactive | inactive | inactive | inactive | inactive | inactive |
| Cc1nc2ccc(Nc3nc(Nc4c(C)cc(C=CC#N)cc4C)nc4nc[nH]c34)cc2s1 | inactive | 10.1 µM (active) | inactive | inactive | inactive | inactive |  |
| Cc1ccc(-c2nccc(=O)n2CC(=O)NCCc2ccccc2)cc1 | inactive | inactive | inactive | inactive | inactive | inactive |  |
| Cc1cn([C@H]2C[C@H](N[S+](=O)([O-])Cc3ccc(Cl)cc3)[C@@H](CO)O2)c(=O)[nH]c1=O | inactive | inactive | inactive | inactive | inactive | inactive |  |
| Cn1nnnc1Sc1ncnc2scc(Br)c12 | inactive | inactive | inactive | inactive | inactive | inactive |  |
| N#Cc1ccc(-c2ccc(C3Nc4ccccc4C(=O)N3O)o2)cc1 (stereo not drawn) | 1.26 µM (active) | 3.18 µM (active) | 1.26 µM (active) | 5.04 µM (active) | 3.18 µM (active) | inactive | 3.57 µM (active) |
| COc1cc(CNc2ncnc3ccc(-c4c(C)noc4C)cc23)cc(OC)c1OC | inactive | inactive | inactive | inactive | inactive | inactive |  |
| CC(=O)Nc1sc2c(c1-c1cnn(C(C)=O)c1)CCNC2 | inactive | inactive | inactive | inactive | inactive | inactive |  |
| O=C(Nc1ccc(F)c(C(F)(F)F)c1)Nc1nnc(C2CCCCC2)s1 | inactive | inactive | 8.91 µM (active) | inactive | inactive | inactive |  |
| NC(=O)C1CCN(c2nc(-c3ccc([N+](=O)[O-])cc3)cs2)CC1 | 25.1 µM (active) | 11.3 µM (active) | inactive | 22.5 µM (active) | 3.18 µM (active) | inactive |  |
| C[C@@H](N)C(=O)Nc1ccc(Cl)cc1C(=O)c1ccc[nH]1 | inactive | inactive | inactive | inactive | inactive | inactive |  |
| c1cncc(CNc2ncnc3ccc(-c4ccoc4)cc23)c1 | inactive | inactive | inactive | inactive | inactive | inactive |  |
| Cc1ccc(OCCn2c(CCNC(=O)c3ccccc3C(F)(F)F)nc3ccccc32)cc1 | inactive | inactive | inactive | inactive | inactive | inactive |  |
